{"source": "ChEMBL document CHEMBL3988442", "about": "“University of Dundee, Small-Polar-MMV Screening Library” (2021)", "tested_on": "Trypanosoma brucei", "experiment": "Trypanosoma brucei 72 hour study", "assay_type": "functional, organism-based", "design": "scale not given: in the data most compounds retested in dose-response had high values", "note": "The campaign covered roughly 66,000 compounds. About 960 (1.5%) showed an effect of 50% or more. Only a selection was taken, and strong results are over-represented in it overall."}
{"smiles": "CN1CCC2(CC1)CN(C(=O)c1cnccn1)Cc1ccccc12.O=C(O)C(F)(F)F", "values": [{"measurement": "Percent Effect", "setting": "30 µM, 30.03 µM", "result": -7.96, "unit": "%"}]}
{"smiles": "Cn1ccnc1-c1ccc(NCCC2COc3ccccc3O2)nn1", "note": "(stereo not given)", "values": [{"measurement": "Percent Effect", "setting": "30 µM, 30.03 µM", "result": -17.77, "unit": "%"}]}
{"smiles": "Cc1ccc(C)c(NC(=O)c2cc(S(=O)(=O)N3CCSCC3)c[nH]2)c1", "values": [{"measurement": "Percent Effect", "setting": "30 µM, 30.03 µM", "result": 69.72, "unit": "%"}]}
{"smiles": "Cn1ncc2c(N3CC(N4CCCCC4)C3)nc(C3CCCC3)nc21", "values": [{"measurement": "Percent Effect", "setting": "30 µM, 30.03 µM", "result": -31.56, "unit": "%"}]}
{"smiles": "O=C(O)c1ccccc1-c1c(-c2ccccc2)ncn1CC1CCCO1", "note": "(stereo not given)", "values": [{"measurement": "Percent Effect", "setting": "30 µM, 30.03 µM", "result": -42.19, "unit": "%"}]}
{"smiles": "Cc1ccc(C2COCCN2C(=O)c2cccc(N(C)C)c2)o1", "note": "(stereo not given)", "values": [{"measurement": "Percent Effect", "setting": "30 µM, 30.03 µM", "result": 50.27, "unit": "%"}]}
{"smiles": "Cc1ccc(Cl)c(CN2CCC(c3nccn3C(C)C)CC2)c1F", "values": [{"measurement": "Percent Effect", "setting": "30 µM, 30.03 µM", "result": 104.1, "unit": "%"}]}
{"smiles": "c1ccc(N2CCC(c3ccncc3)CC2)cc1", "values": [{"measurement": "Percent Effect", "setting": "30.3 µM, […]", "result": 0.5256, "unit": "%"}]}
{"smiles": "COc1ccccc1CC1CCN(C(=O)CCN2CCOC2=O)CC1", "values": [{"measurement": "Percent Effect", "setting": "30.3 µM, […]", "result": 4.544, "unit": "%"}]}
{"smiles": "COc1ccc(CN2CCC[C@H]2c2nc(-c3cncnc3N)no2)cc1", "values": [{"measurement": "Percent Effect", "setting": "30.3 µM, […]", "result": -48.86, "unit": "%"}]}
{"smiles": "O=C(c1cnn(-c2ccccc2F)c1)N1CCN(CCO)CC1", "values": [{"measurement": "Percent Effect", "setting": "30 µM, 30.03 µM", "result": 1.358, "unit": "%"}]}
{"smiles": "CC(Nc1cccc(F)c1C#N)c1cccc(S(N)(=O)=O)c1", "note": "(stereo not given)", "values": [{"measurement": "Percent Effect", "setting": "30 µM, 30.03 µM", "result": 70.17, "unit": "%"}]}
{"smiles": "O=C(O)c1cc(/C=C/c2ccc3ccccc3c2)ncn1", "values": [{"measurement": "Percent Effect", "setting": "30 µM, 30.03 µM", "result": 17.56, "unit": "%"}]}
{"smiles": "Cc1ccc(CNCc2cccc3cn[nH]c23)c(OC2CCOC2)c1", "note": "(stereo not given)", "values": [{"measurement": "Percent Effect", "setting": "30 µM, 30.03 µM", "result": -32.61, "unit": "%"}]}
{"smiles": "O[C@@H]1CN(c2cnc3ccccc3n2)CC[C@H]1c1ccc2c(c1)OCO2", "values": [{"measurement": "Percent Effect", "setting": "30 µM, 30.03 µM", "result": -17.33, "unit": "%"}]}
{"smiles": "Cc1c(C)n(-c2ccccn2)c2nc3c(c(N)c12)CCCCC3", "values": [{"measurement": "Percent Effect", "setting": "30 µM, 30.03 µM", "result": -26.49, "unit": "%"}]}
{"smiles": "Cc1cnc(CN(Cc2ccc(Cl)s2)C2CCN(C)C2)o1", "note": "(stereo not given)", "values": [{"measurement": "Percent Effect", "setting": "30 µM, 30.03 µM", "result": -5.686, "unit": "%"}]}
{"smiles": "Cc1cccc(N2CCC3(CCN(C(=O)c4cccnc4)CC3)C2)n1.O=C(O)C(F)(F)F.O=C(O)C(F)(F)F", "values": [{"measurement": "Percent Effect", "setting": "30 µM, 30.03 µM", "result": 38.81, "unit": "%"}]}
{"smiles": "CCN1CCN2CCCN(S(=O)(=O)c3ccc(C)cc3C)C2C1=O", "note": "(stereo not given)", "values": [{"measurement": "Percent Effect", "setting": "30.3 µM, […]", "result": 8.732, "unit": "%"}]}
{"smiles": "Cc1cc(C)c2cc(CNCc3ccccc3)c3nn(C)c(=O)n3c2c1", "values": [{"measurement": "Percent Effect", "setting": "30.3 µM, […]", "result": 17.22, "unit": "%"}]}
{"smiles": "CCCn1cc(-c2cc(-c3cc(CC)n[nH]3)c(C#N)c(N)n2)c(C)n1", "values": [{"measurement": "Percent Effect", "setting": "30 µM, 30.03 µM", "result": 41.43, "unit": "%"}]}
{"smiles": "Cc1nn(C)c2nc(-c3ccccn3)nc(NCCC3CCCN3C)c12", "note": "(stereo not given)", "values": [{"measurement": "Percent Effect", "setting": "30 µM, 30.03 µM", "result": -75.32, "unit": "%"}]}
{"smiles": "CN(Cc1cccnc1)C1CC2(CCN(c3ccccn3)CC2)C1.O=C(O)C(F)(F)F.O=C(O)C(F)(F)F.O=C(O)C(F)(F)F", "values": [{"measurement": "Percent Effect", "setting": "30 µM, 30.03 µM", "result": 54.5, "unit": "%"}]}
{"smiles": "CC1(C)CNC(=O)c2nc(-c3ccccc3)[nH]c2C1", "values": [{"measurement": "Percent Effect", "setting": "30 µM, 30.03 µM", "result": -21.93, "unit": "%"}]}
{"smiles": "COCC1c2c(cnn2CC2CC2)CCN1Cc1nccs1.O=C(O)C(F)(F)F.O=C(O)C(F)(F)F", "note": "(stereo not given)", "values": [{"measurement": "Percent Effect", "setting": "30 µM, 30.03 µM", "result": 52.09, "unit": "%"}]}
{"smiles": "CC1=C[C@@H](CN2CCN(C)CC2)[C@H](C(C)C)C[C@H]1Cc1nnc(C)o1", "values": [{"measurement": "Percent Effect", "setting": "30 µM, 30.03 µM", "result": 28.22, "unit": "%"}]}
{"smiles": "CN1CCN(c2cc(NC(=O)Cn3ccc4ccccc43)ncn2)CC1", "values": [{"measurement": "Percent Effect", "setting": "30.3 µM, […]", "result": 101.2, "unit": "%"}]}
{"smiles": "CC[C@@H]1N(Cc2ccc(OC)cc2)CCC[C@]12CCC(=O)N2CCOC.O=C(O)C(F)(F)F", "values": [{"measurement": "Percent Effect", "setting": "30.3 µM, […]", "result": -46.04, "unit": "%"}]}
{"smiles": "CC1=CC[C@@H]2CN(C(=O)c3ccc(-c4nc[nH]n4)cc3)C[C@@H]2C1", "values": [{"measurement": "Percent Effect", "setting": "30 µM, 30.03 µM", "result": 36.48, "unit": "%"}]}
{"smiles": "Cc1ccc(C)c(NC(=O)N2C[C@H](N(C)C)C[C@H]2CO)c1", "values": [{"measurement": "Percent Effect", "setting": "30 µM, 30.03 µM", "result": -61.25, "unit": "%"}]}
{"smiles": "CC(C)Oc1cc(N2CC[C@H](CO)[C@@H](O)C2)nc(N)n1", "values": [{"measurement": "Percent Effect", "setting": "30 µM, 30.03 µM", "result": -21.24, "unit": "%"}]}
{"smiles": "Fc1cccc(N2CCCC3(CN(Cc4ccco4)CCO3)C2)c1.O=C(O)C(F)(F)F.O=C(O)C(F)(F)F", "note": "(stereo not given)", "values": [{"measurement": "Percent Effect", "setting": "30.3 µM, […]", "result": 99.09, "unit": "%"}]}
{"smiles": "CC1=N[C@@]2(CC[C@@H]3CN(Cc4ccccc4C)C[C@@H]32)C(=O)N1CC1CC1.O=C(O)C(F)(F)F", "values": [{"measurement": "Percent Effect", "setting": "30.3 µM, […]", "result": -63.56, "unit": "%"}]}
{"smiles": "Fc1ccc(-c2nccnc2C2CCCNC2)cc1", "note": "(stereo not given)", "values": [{"measurement": "Percent Effect", "setting": "30.3 µM, […]", "result": -3.462, "unit": "%"}]}
{"smiles": "Cl.c1cc(CNc2cnc(C3CCCN3)cn2)ccn1", "note": "(stereo not given)", "values": [{"measurement": "Percent Effect", "setting": "30.3 µM, […]", "result": -6.296, "unit": "%"}]}
{"smiles": "O=C(NCc1cnn(-c2ccc(F)cc2F)c1)C1CCCO1", "note": "(stereo not given)", "values": [{"measurement": "Percent Effect", "setting": "30 µM, 30.03 µM", "result": 6.462, "unit": "%"}]}
{"smiles": "Cc1ccc(C(=O)N2CCOCC2C(N)=O)c(F)c1", "note": "(stereo not given)", "values": [{"measurement": "Percent Effect", "setting": "30 µM, 30.03 µM", "result": -8.01, "unit": "%"}]}
{"smiles": "CC(C)c1nccn1CCCNC(=O)c1ccc(-c2cn[nH]c2)nc1", "values": [{"measurement": "Percent Effect", "setting": "30 µM, 30.03 µM", "result": 3.874, "unit": "%"}]}
{"smiles": "Fc1cccc(N2CCCC3(CN(Cc4cccnc4)CCO3)C2)c1.O=C(O)C(F)(F)F.O=C(O)C(F)(F)F.O=C(O)C(F)(F)F", "note": "(stereo not given)", "values": [{"measurement": "Percent Effect", "setting": "30.3 µM, […]", "result": 86.99, "unit": "%"}]}
{"smiles": "COc1c(C2CCCN2C(=O)c2ccc(O)nc2)c(C)nn1C", "note": "(stereo not given)", "values": [{"measurement": "Percent Effect", "setting": "10 µM", "result": -34.15, "unit": "%"}]}
{"smiles": "COCCCN1CC2(CCN(C(=O)c3ncc(F)cc3F)CC2)CC1=O", "values": [{"measurement": "Percent Effect", "setting": "30 µM, 30.03 µM", "result": -16.91, "unit": "%"}]}
{"smiles": "Cl.O=C(NCc1ccc(F)cc1)N1CCN(CC(O)C2CC2)CC1", "note": "(stereo not given)", "values": [{"measurement": "Percent Effect", "setting": "30.3 µM, […]", "result": 2.371, "unit": "%"}]}
{"smiles": "Cc1nc[nH]c1CN1CCc2nc3scc(C)c3c(=O)n2CC1.Cl", "values": [{"measurement": "Percent Effect", "setting": "30.3 µM, […]", "result": -39.02, "unit": "%"}]}
{"smiles": "Fc1cccc(Oc2nccnc2C2CCN(C3CCOCC3)CC2)c1", "values": [{"measurement": "Percent Effect", "setting": "30.3 µM, […]", "result": -17.84, "unit": "%"}]}
{"smiles": "CCn1nc(C)c(CN(CCCOC)Cc2ccccn2)c1C.O=C(O)CC(O)(CC(=O)O)C(=O)O", "values": [{"measurement": "Percent Effect", "setting": "30.3 µM, […]", "result": -0.7195, "unit": "%"}]}
